{
  "source": "PubChem BioAssay (NCI)",
  "note": "Compounds without any hit were thinned out: in the full panel of roughly 83,000, 20% have a hit.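 Interpretation: 100, growth as untreated; towards 0, rising growth inhibition; 0, no net growth; 0 to -100, cell death. Compounds scoring below 10 were considered active.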 Calls of active or inactive are those of the source.",
  "data": [
    {"tested_on": "RPMI-8226 leukemia", "test": "NCI-60 one-dose screen, 48 h (100 = growth as untreated, 0 = no growth, -100 = all killed)", "conditions": "10 µM unless noted", "experimental": "Growth inhibition of the RPMI-8226 human tumor cell line is measured as a screen for anti-cancer activity. Cells are grown in 96 well plates and exposed to the test compound for 48 hours. Compounds are tested at a single concentration, which is 10^-5 M for most compounds. The reported endpoint is percent growth (GI% or GIPRCNT), where numbers from 0 - 100% represent growth inhibition, and numbers from -100% - 0 represent cell death. For example, a value of 40 represents 60% growth inhibition. A value of 0 means no net growth occurred over the course of the experiment. A value of -40 indicates 40% of cells at the beginning of the experiment died by the end of the experiment. A value of -100 means all cells are dead at the end of the experiment.\nNCI-60 Human Tumor Cell Lines Screen was performed using the standard one-dose NCI protocol, which is described in more detail at https://dtp.cancer.gov/discovery_development/nci-60/default.htm.\nCompounds with GIPRCNT values below 10 were considered active. Activity score was based on GIPRCNT using the following formula: […]\nScore is 0 for GIPRCNT values of 100 or above, 50 for GIPRCNT values of 0, and 100 for GIPRCNT values of -100.", "values": [
      {"smiles": "CSc1ccc(C(=NNS(=O)(=O)c2ccc(C)cc2)c2ccc(Cl)cc2)cc1", "growth": "97.8% (inactive)"},
      {"smiles": "C#CCOc1cccc(-c2nc(N)nc(Nc3ccccc3SSc3ccccc3Nc3nc(N)nc(-c4cccc(OCC#C)c4)n3)n2)c1", "growth": "22% (inactive)"},
      {"smiles": "CC(=O)OC[C@]12CC[C@@H](C(=O)/C=C/c3cccnc3)[C@@H]1[C@H]1CC[C@@H]3[C@@]4(C)CC[C@H](OC(C)=O)C(C)(C)[C@@H]4CC[C@@]3(C)[C@]1(C)CC2", "growth": "-5.49% (active)"},
      {"smiles": "COc1cc(-c2nc(-c3ccccc3)[nH]c2-c2ccnc(NCCCNS(=O)(=O)c3ccc(C)cc3)n2)ccc1F", "growth": "54% (inactive)"},
      {"smiles": "CC1=C(C)C(=O)C(Nc2ccc(C)cc2)=C(Br)C1=O", "growth": "55.2% (inactive)"},
      {"smiles": "O=c1[nH][nH]c(-c2ccc(F)cc2)c1-c1nc2ccccc2s1", "growth": "97.4% (inactive)"},
      {"smiles": "CCN(CC)c1ccc(/C=N/NC(=O)c2ccc(NS(C)(=O)=O)cc2)cc1", "growth": "42% (inactive)"},
      {"smiles": "CC(=O)C1=C(C)NC(NNc2ccccc2)=NC1c1ccc([N+](=O)[O-])cc1", "note": "(stereo not given)", "growth": "92.4% (inactive)"},
      {"smiles": "CNC(=O)c1cc(N2CCc3cc(NC(=O)Nc4ccc(N5CCN(C)CC5)c(C(F)(F)F)c4)ccc32)ccn1", "growth": "-16.4% (active)"},
      {"smiles": "Cc1ccc(NC(=O)Nc2nc3ccc([N+](=O)[O-])cc3s2)cc1", "growth": "2.09% (active)"},
      {"smiles": "O=c1c2ccccc2cc2n1CCN=C2c1ccccc1", "growth": "99.2% (inactive)"},
      {"smiles": "Cc1ccccc1NC(=O)Nc1nc2ccc([N+](=O)[O-])cc2s1", "growth": "5.55% (active)"},
      {"smiles": "CC(C)(C)Nc1nc2c(OCCc3ccccc3)cccn2c1-c1cccc(Oc2ccccc2)c1", "growth": "4.94% (active)"},
      {"smiles": "Cc1ccc2c(n1)C(=O)C(Cl)=C(Nc1cc(C(F)(F)F)cc(C(F)(F)F)c1)C2=O", "growth": "6.65% (active)"},
      {"smiles": "NS(=O)(=O)c1ccc(Nc2nc(N/N=C/C=C/c3ccccc3)nc(Nc3ccccc3)n2)cc1", "growth": "28.5% (inactive)"},
      {"smiles": "CCCCCCNC(=O)Oc1ccc(/C(=C(/C)c2ccc(OC)cc2)c2ccc(OCCN3CCCCCC3)cc2)cc1", "growth": "-2.43% (active)"},
      {"smiles": "Clc1ccc(CSc2nnc(-c3ccc(Cl)cc3)n2-c2ccccc2)cc1", "growth": "94.4% (inactive)"},
      {"smiles": "C/C(=N\\NC(=O)Nc1ccccc1)c1nnn(-c2ccc([N+](=O)[O-])cc2)c1C", "growth": "102% (inactive)"},
      {"smiles": "CN1CCN(Cc2ccc(NC(=O)c3cncc(C#Cc4cnc5ccc(OC6CCOCC6)nn45)c3)cc2C(F)(F)F)CC1", "growth": "-20.9% (active)"},
      {"smiles": "CC(C)Sc1nc(-c2ccccc2)c(C#N)c(N2CCOCC2)n1", "growth": "90.7% (inactive)"},
      {"smiles": "CCN(CC)c1ccc(/C=N/NC(=O)c2ccc(S(N)(=O)=O)cc2)cc1", "growth": "34.3% (inactive)"},
      {"smiles": "COC(=O)c1ccc(NC2=C(Cl)C(=O)c3nc(C)ccc3C2=O)cc1", "growth": "36.9% (inactive)"},
      {"smiles": "CNC(=O)Nc1ccc(Nc2cc(-c3ccc(-n4cccn4)cc3)[nH]n2)c(C)c1", "growth": "93.3% (inactive)"},
      {"smiles": "CN(C)c1ccc(/C=N/Nc2nc(N/N=C/c3ccc(N(C)C)cc3)nc(N3CCCCC3)n2)cc1", "growth": "32.6% (inactive)"},
      {"smiles": "Cn1ncc2c(C(=O)c3ccc(F)cc3)nc(C(C)(C)C)nc21", "growth": "100% (inactive)"},
      {"smiles": "N#Cc1c(-c2ccc(F)cc2)cc(-c2c[nH]c3ccccc23)nc1-c1c[nH]c2ccccc12", "growth": "101% (inactive)"},
      {"smiles": "COc1ccc(/C=N/N=C(/c2ccccc2)c2ccc3nc(-c4ccc(Cl)cc4)[nH]c3c2)cc1", "growth": "48.6% (inactive)"},
      {"smiles": "O=C(CN1CCN(c2cc(=O)[nH]c3ccc(F)cc23)CC1)N(c1ccccc1)c1ccccc1", "growth": "115% (inactive)"},
      {"smiles": "NC(N)=NS(=O)(=O)c1ccc(N=Nc2c(N)nn(-c3ccc([N+](=O)[O-])cc3[N+](=O)[O-])c2N)cc1", "growth": "99.1% (inactive)"},
      {"smiles": "COc1ccc2c(c1)c(/C=N/Nc1ccnc3cc(Cl)ccc13)cn2C", "growth": "-43% (active)"},
      {"smiles": "CCC(=C(c1ccc(OCCN(C)C)cc1)c1ccc(OCCN(C)C)cc1)c1ccc(Cl)cc1", "growth": "-43.8% (active)"},
      {"smiles": "O=C1[C@H]2Cc3c([nH]c4ccccc34)[C@H](c3ccc(Br)cc3)N2C(=O)CN1C1CCN(CC2CCCCC2)CC1", "growth": "43.2% (inactive)"},
      {"smiles": "CCCCCC[n+]1ccc(SCC(=O)n2ccc3ccccc32)c2ccccc21", "growth": "49.6% (inactive)"},
      {"smiles": "O=C(Nc1ccc(N=Cc2c(O)[nH]c3ccccc23)cc1)Nc1ccc(S(=O)(=O)Nc2ncccn2)cc1", "growth": "107% (inactive)"},
      {"smiles": "Brc1ccc2[nH]cc(-c3nn4cc(-c5nccs5)nc4s3)c2c1", "growth": "4.55% (active)"},
      {"smiles": "CC1=C(C)C(=O)C(Nc2ccc3c(c2)OCO3)=C(Br)C1=O", "growth": "71% (inactive)"},
      {"smiles": "O=c1oc2ccc(-c3ccc(F)cc3F)cc2c(=O)n1-c1ccc(Br)cc1F", "growth": "31.6% (inactive)"},
      {"smiles": "CN1CC[C@@H]2[C@@]3(C)CC[C@H](O)C(C)(C)[C@@H]3CC[C@@]2(C)[C@]2(C)CC[C@@]3(CO)CCC(C)(C)C[C@@H]3C12", "note": "(stereo not given in full)", "growth": "74.6% (inactive)"},
      {"smiles": "CCNC(=O)Oc1ccc(/C(=C(/C)c2ccc(Cl)cc2)c2ccc(OCCN3CCCCCC3)cc2)cc1", "growth": "-14.9% (active)"},
      {"smiles": "O=C(CSc1cc[n+](CCCCO)c2ccccc12)n1ccc2ccccc21", "growth": "103% (inactive)"}
    ]}
  ]
}
